According to PubChem BioAssay (NCATS):
Inconclusive results are not listed. The source made the active and inactive calls. Calls come from the whole dose curve; as a rule, active = well fitted curve in the direction sought with a large enough effect; inconclusive = small, poorly fitted or top-dose-only effect, or another doubt; inactive = no such curve, though single readings can be large; an effect the other way counts as inactive or inconclusive.

Assays:
[1] = tested on: Hek293T; assay: Primary qHTS to identify gynecologic anti-cancer compounds using libraries of approved drugs and bioactive compounds (AID 1345084); details: Gynecologic cancer cell panel viability, ATPlite luminescence, 48 h, control line for the selectivity index; series mostly up to 57.5 µM; note: nearly all actives have a fitted effect of over 55% in size
In short: (§1)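 Five-concentration response, 48 h; readout is ATP-driven luciferase luminescence.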

[2] = tested on: JEG-3; assay: as above; details: Gynecologic cancer cell panel viability, ATPlite luminescence, 48 h; series mostly up to 57.5 µM
In short: as §1

[3] = tested on: OV90; assay: as above; details: Gynecologic cancer cell panel viability, ATPlite luminescence, 48 h; series mostly up to 57.5 µM
In short: as §1

[4] = tested on: PA-1; assay: as above; details: Gynecologic cancer cell panel viability, ATPlite luminescence, 48 h; series mostly up to 57.5 µM
In short: as §1

[5] = tested on: SKOV3; assay: as above; details: Gynecologic cancer cell panel viability, ATPlite luminescence, 48 h; series mostly up to 57.5 µM
In short: as §1

[6] = tested on: Tov-21-G; assay: as above; details: Gynecologic cancer cell panel viability, ATPlite luminescence, 48 h; series mostly up to 57.5 µM
In short: as §1

[7] = tested on: Tov112D; assay: as above; details: Gynecologic cancer cell panel viability, ATPlite luminescence, 48 h; series mostly up to 57.5 µM
In short: as §1

[8] = Drug repurposing screens with cells derived from glioblastoma tumor samples (AID 1345199); details: GBM patient neurospheres viability, ATP luminescence, 48 h; note: nearly all actives have a fitted effect of over 40% in size
In short: (§2)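 Four patient lines of CD133+ GBM neurospheres were screened at several concentrations; hits were retested in those lines plus three slower-growing GBM lines, using 48-hour treatment and ATP-based viability.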

[9] = tested on: astro; assay: as above; details: viability, ATP luminescence, 48 h; series mostly up to 45.9 µM
In short: as §2

[10] = at 45.9 µM (top of the series), tumour line B
[11] = at 45.9 µM (top of the series), tumour line D
[12] = at 46 µM (top of the series), tumour line A
[13] = at 46.1 µM (top of the series), tumour line C
[14] = at 20 µM (top of the series), tumour line C
[15] = at 21.2 µM (top of the series), tumour line B
[16] = at 21.2 µM (top of the series), tumour line D
[17] = at 21.3 µM (top of the series), tumour line A
% is set by controls: 0 for no effect and ±100 for the full control effect.

CN(C(=O)c1c(O)c2ccccc2n(C)c1=O)c1ccccc1
inactive: outcome [1] | outcome [2] | Potency [3] | outcome [4] | outcome [5] | outcome [6] | outcome [7] | activity, negative = cell killing [8, 10] -5.78% | activity, negative = cell killing [8, 11] -11.8% | activity, negative = cell killing [8, 12] -31.5% | activity, negative = cell killing [8, 13] -28.1% | outcome [9]

O=C(Cn1ccnc1[N+](=O)[O-])NCCO
inactive: outcome [1] | outcome [2] | Potency [3] | outcome [4] | outcome [5] | outcome [6] | outcome [7] | activity, negative = cell killing [8, 10] -12.6% | activity, negative = cell killing [8, 11] -6.24% | activity, negative = cell killing [8, 12] -16.3% | activity, negative = cell killing [8, 13] -12.1% | outcome [9]

Cc1cc(C)c(NC(=O)CN(CC(=O)O)CC(=O)O)c(C)c1Br
inactive: outcome [1] | outcome [2] | Potency [3] | outcome [4] | outcome [5] | outcome [6] | outcome [7] | activity, negative = cell killing [8, 10] -5.55% | activity, negative = cell killing [8, 11] -2.68% | activity, negative = cell killing [8, 12] -17.3% | activity, negative = cell killing [8, 13] -18.8% | outcome [9]

NC(=O)NC1NC(=O)NC1=O (stereo unspecified)
inactive: outcome [1] | outcome [2] | Potency [3] | outcome [4] | outcome [5] | outcome [6] | outcome [7] | activity, negative = cell killing [8, 14] 1.99% | activity, negative = cell killing [8, 15] 4.84% | activity, negative = cell killing [8, 16] -17.3% | activity, negative = cell killing [8, 17] -7.96% | outcome [9]

CN[C@@H]1[C@@H](O)[C@@H](O[C@@H]2[C@H](O)[C@H](O[C@H]3OC(CN)=CC[C@H]3N)[C@@H](N)C[C@H]2N)OCC1(C)O (stereo partly specified)
inactive: outcome [1] | outcome [2] | Potency [3] | outcome [4] | outcome [5] | outcome [6] | outcome [7] | activity, negative = cell killing [8, 10] -0.265% | activity, negative = cell killing [8, 11] 7.79% | activity, negative = cell killing [8, 12] -24.3% | activity, negative = cell killing [8, 13] -7.7% | outcome [9]

O=C(O)c1ccccc1OP(=O)(O)O
inactive: outcome [1] | outcome [2] | Potency [3] | outcome [4] | outcome [5] | outcome [6] | outcome [7] | activity, negative = cell killing [8, 10] -8.79% | activity, negative = cell killing [8, 11] 13.5% | activity, negative = cell killing [8, 12] -28.4% | activity, negative = cell killing [8, 13] -24.8% | outcome [9]

CCc1nnc(NS(=O)(=O)c2ccc(N)cc2)s1
inactive: outcome [1] | outcome [2] | Potency [3] | outcome [4] | outcome [5] | outcome [6] | outcome [7] | activity, negative = cell killing [8, 10] -21.8% | activity, negative = cell killing [8, 11] -9.53% | activity, negative = cell killing [8, 12] -28.8% | activity, negative = cell killing [8, 13] -20.9% | outcome [9]

CCCNC(C)(C)COC(=O)c1ccccc1
inactive: outcome [1] | outcome [2] | Potency [3] | outcome [4] | outcome [5] | outcome [6] | outcome [7] | activity, negative = cell killing [8, 10] -3.47% | activity, negative = cell killing [8, 11] 11.4% | activity, negative = cell killing [8, 12] -6.31% | activity, negative = cell killing [8, 13] 1.22% | outcome [9]

OCCN1C[C@H](O)[C@@H](O)[C@H](O)[C@H]1CO
inactive: outcome [1] | outcome [2] | Potency [3] | outcome [4] | outcome [5] | outcome [6] | outcome [7] | activity, negative = cell killing [8, 10] -4.15% | activity, negative = cell killing [8, 11] -2.64% | activity, negative = cell killing [8, 12] -17.7% | activity, negative = cell killing [8, 13] -28.1% | outcome [9]

NNC(=O)CP(=O)(c1ccccc1)c1ccccc1
inactive: outcome [1] | outcome [2] | Potency [3] | outcome [4] | outcome [5] | outcome [6] | outcome [7] | activity, negative = cell killing [8, 10] -1.23% | activity, negative = cell killing [8, 11] -15% | activity, negative = cell killing [8, 12] -19.4% | activity, negative = cell killing [8, 13] -12.7% | outcome [9]

NS(=O)(=O)c1ccc(C(=O)O)cc1
inactive: outcome [1] | outcome [2] | Potency [3] | outcome [4] | outcome [5] | outcome [6] | outcome [7] | activity, negative = cell killing [8, 10] -5.24% | activity, negative = cell killing [8, 11] 4.61% | activity, negative = cell killing [8, 12] -19% | activity, negative = cell killing [8, 13] -15.2% | outcome [9]

CC(=O)NCc1c(I)c(NC(C)=O)c(I)c(C(=O)O)c1I
inactive: outcome [1] | outcome [2] | Potency [3] | outcome [4] | outcome [5] | outcome [6] | outcome [7] | activity, negative = cell killing [8, 10] -9.68% | activity, negative = cell killing [8, 11] -11.6% | activity, negative = cell killing [8, 12] -20.1% | activity, negative = cell killing [8, 13] -11.1% | outcome [9]

CCc1cccc(CC)c1NC(=O)CN(CC(=O)O)CC(=O)O
inactive: outcome [1] | outcome [2] | Potency [3] | outcome [4] | outcome [5] | outcome [6] | outcome [7] | activity, negative = cell killing [8, 14] -11.2% | activity, negative = cell killing [8, 15] -2.25% | activity, negative = cell killing [8, 16] -7.08% | activity, negative = cell killing [8, 17] -26% | outcome [9]
